Source: PubChem BioAssay (National Center for Advancing Translational Sciences (NCATS))
Compounds with a hit are over-represented: about 1.1% of the library has one in this group of screens.
Luc counter: blocks Kinase-Glo luciferase, a counter-screen artifact | Q27757 | Kinase-Glo luciferase, ATP luminescence, 8 min | Potency, µM (titrated, usually from 38.3 µM), without a hit: at the top dose activity change, negative = inhibition, most hits filed as inhibitors | 200,000 compounds, 0.28% hits; further: nearly all actives have a fitted effect of over 60% in size
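Substrate mix (final 50 mM imidazole pH 7.2, 50 mM KCl, 7 mM MgCl2, 10 uM ATP, 0.01% Tween 20, 0.05% BSA) plus pin-tool compound, then Kinase-Glo detection mix; 8 min ambient, luminescence read.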
NPSR antag: blocks cAMP signaling of the human neuropeptide S receptor | Q6W5P4 | CHO-NPSR cells, cAMP TR-FRET, antagonist mode | Potency, µM (highest dose often 38.3 µM), for inactives: top-dose activity change, negative = inhibition, hits mostly inhibitors | 220,000 compounds, 1% hits; further: nearly all actives have a fitted effect of over 50% in size
Target sequence (Q6W5P4 whole entry, looked up): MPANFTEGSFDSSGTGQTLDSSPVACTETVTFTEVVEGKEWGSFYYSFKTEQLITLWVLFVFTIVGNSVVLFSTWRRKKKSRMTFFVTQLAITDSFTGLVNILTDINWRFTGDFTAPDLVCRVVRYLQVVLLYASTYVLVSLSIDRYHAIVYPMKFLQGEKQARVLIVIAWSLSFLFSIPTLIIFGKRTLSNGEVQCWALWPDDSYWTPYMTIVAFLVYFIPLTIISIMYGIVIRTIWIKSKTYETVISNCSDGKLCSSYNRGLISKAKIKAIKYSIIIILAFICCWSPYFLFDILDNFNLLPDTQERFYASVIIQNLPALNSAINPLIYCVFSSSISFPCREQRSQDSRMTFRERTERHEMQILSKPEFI
IMPase Li cell: IMPase inhibition in cells with lithium potentiation. 210,000 compounds, 0.35% hits. CHO-M1 cells, IP1 TR-FRET (IP-One), carbachol + lithium. Potency, µM (top dose mostly 59.4 µM), inactives show at the highest dose activity, negative = IMPase inhibition, most hits filed as inhibitors;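 further: IP1 builds up when IMPase is blocked and the TR-FRET signal falls; plate controls were basal vehicle for no effect and high inhibitor control for full effect; nearly all actives have a fitted effect of over 50% in size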
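Concentration–response in CHO-M1 cells, lithium-potentiated; 30 min at 37C. IP1 detected by competitive TR-FRET after 10 min lysis at RT. Hill-fitted AC50.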
ERK EGF inh: inhibitors of EGF-stimulated ERK signaling pathway. HEK293-V1b, EGF-stimulated phospho-ERK AlphaScreen. Potency, µM (highest dose often 11.5 µM), inactives show top-dose activity change, negative = inhibition, actives largely listed as inhibitors. 130,000 compounds, 0.41% hits;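 further: plate controls were stimulated vehicle wells for no effect and unstimulated vehicle basal for full effect; nearly all actives have a fitted effect of over 55% in size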
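V1b-HEK293, 1% FBS o/n; cpd 30 min 37C; EGF 25 nM final, 5 min; lyse 10 min; AlphaScreen beads 5 h RT. Normalized DMSO basal vs EGF max; Hill AC50.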
Active calls of the source: *; u = inconclusive; x = no result given; [ ] = another dose, or the depositor's remark. The call rests on the fitted dose curve; in most records, active means well fitted curve in the direction sought with a large enough effect; inconclusive means small, poorly fitted or top-dose-only effect, or another doubt; inactive means no such curve, though single readings can be large; an effect the other way counts as inactive or inconclusive. Unless noted, on the % scale 0 is the no-effect control and ±100 the full control effect; potency means the concentration at half of the fitted maximal effect.

SMILES	Luc counter	NPSR antag	IMPase Li cell	ERK EGF inh
COc1ccc(-c2cn3c(C)c(C(=O)Nc4cc(NC(C)=O)ccc4OC)sc3n2)cc1	2%	u	4.5µM*	12%
O=C(O)[C@H](C1NCCS1)N1Cc2ccccc2C1 (some centres undefined)	0%[7.66 µM]	x	-7%	x
COc1ccc2c(c1)N(C[C@@H](C)CN(C)C)c1ccccc1S2	-1%[17.1 µM]	x	16%	-7%[25.7 µM]
COC(=O)c1ccc(C(NC(=O)OCc2ccccc2)/C(=C/[C@@H](C)C(=O)NCc2cc(C)n(C)n2)c2cccnc2)cc1 (some centres undefined)	-2%	x	-7%	1%
COC(=O)CSc1nc(N)c2c3c(sc2n1)C(c1ccccc1)SC(c1ccccc1)C3 (centres undefined)	-1%	13µM*	4%	0%
Cc1ccccc1C(=O)NN(C)c1nc2ccccc2nc1C(F)(F)F	-4%	13%[46.1 µM]	5.6µM*	x
Nc1ccc(Cl)cc1[N+](=O)[O-]	x	x	3%	x
COc1ccc(NC(=O)c2cc(-c3ccco3)on2)cc1	10%	4%	-15%	-2%
CC(=O)N(c1ccccc1C)C1CCCC1	-3%	10%	0%	8%
CCN1C(=O)/C(=C/C2=Cc3ccccc3OC2C)SC1=S (centres undefined)	x	1%	x	16µM*
O=C(/C=C/c1ccccc1)c1ccccn1	14µM*	-8%[46.1 µM]	-4%[38.3 µM]	x
Cc1nc(Nc2ccc(C(=O)O)cc2)nc(Nc2ccc(C(=O)O)cc2)c1[N+](=O)[O-]	3%	18%	-4%	6%
Cn1c(=O)c2c(nc(NN=C3CCCCC3)n2C)n(C)c1=O	11µM*	-8%	32%	5%
COc1ccc(C(CC(=O)O)NC(=O)c2sc3ccccc3c2Cl)cc1 (centres undefined)	3%	u	5.6µM*	11%
O=C(O)/C=C(/C(=O)O)[C@]12CCN3CC4=CCO[C@@H]5CC(=O)N[C@@H]1C5[C@H]4C[C@H]32 (some centres undefined)	-1%[7.66 µM]	x	u	x
COc1cccc(-c2nc(NCCc3c[nH]c4ccc(OC)cc34)c3ccccc3n2)c1	-3%	x	22%	25µM*
O=C(Nc1ccc2ccccc2c1)c1cnccn1	-9%	-3%[46.1 µM]	21%[38.3 µM]	x
O=S(=O)(c1ccccc1)N1CCC[C@@]2(CCN(Cc3nccs3)C2)C1	-1%	x	-16%	-8%
CC(C)(C)OC(=O)COc1cc(OCC(=O)OC(C)(C)C)c2c(=O)cc(-c3ccccc3)oc2c1	-1%	6.3µM*	-20%[38.3 µM]	18%[57.5 µM]
C(=N\N1CCN(Cc2ccccc2)CC1)/c1ccccc1	x	2%	x	10%[57.5 µM]
COC(=O)c1ccc(C#CC(NP(=O)(c2ccccc2)c2ccccc2)c2ccccc2)cc1 (centres undefined)	-9%	x	13%	-11%
CCCC(=O)Nc1nc(C)c(C(C)=O)s1	-4%	15%	8.9µM*	-13%
FC(F)(F)c1cccc(NC(=S)N(CCCN2CCCC2)Cc2cccn2Cc2ccc(Cl)cc2)c1	1%	10µM*	13%	-3%
Nc1ccc2nc(-c3ccccc3)sc2c1	7.9µM*	-11%[46.1 µM]	11µM*	x
CN(C)C1CCN(C(=O)c2ccc(-n3c(=O)c(=O)[nH]c4ccccc43)cc2)C1 (centres undefined)	-2%	x	x	x
SMILES	Luc counter	NPSR antag	IMPase Li cell	ERK EGF inh
CNC(=O)Oc1ccc2c(c1)[C@@]1(C)CCN(C)C1N2C (some centres undefined)	-5%	x	9%	19%
CCN(CC)S(=O)(=O)c1cc([N+](=O)[O-])ccc1NNC(=O)Nc1ccc(Cl)c(Cl)c1	3%	10µM*	2%[38.3 µM]	x
COc1cc(C2C(C(=O)c3ccc(C)o3)=C(O)C(=O)N2c2cc(C)on2)cc(Br)c1O (centres undefined)	2%	-20%[46.1 µM]	3%[38.3 µM]	x
Cc1cc2c(Nc3ccccc3)ncnc2s1	-3%	-4%	6%	14µM*
Oc1c(C(c2cccs2)N2CCN(c3ccccc3)CC2)ccc2cccnc12 (centres undefined)	5%	16µM*	-7%[38.3 µM]	x
O=C(O)Cc1sc(-c2ccccc2Cl)nc1-c1ccccc1	-6%	-47%	5µM*	5%
O=C(/C=C/c1ccco1)NC(=S)Nc1nc(-c2ccc3ccccc3c2)cs1	17%	1.3µM*	1%	0%
COc1ccc2c(c1)O[C@@H](c1cccc(C(F)(F)F)c1)[C@H](OC(=O)NCc1ccc3c(c1)OCO3)C2=O	0%	x	18%	0%
COc1cc2ncnc(NCc3ccc(C)o3)c2cc1OC	0%	0%	-1%	28µM*
O=[N+]([O-])c1ccc(-c2nc(-c3ccc(F)cc3)c(-c3ccncc3)[nH]2)cc1	-6%	7.9µM*	21%	u
Cc1ccccc1Nc1nc(N)c2ccccc2n1	13µM*	-6%	7%	-14%
CCOC(=O)c1c(C)n(C)c2ccc(O)c(CN3CCN(C)CC3)c12	-1%	-4%[46.1 µM]	18%[38.3 µM]	x
O=c1cnc2cnc(N3CCNCC3)nc2n1Cc1ccc(F)cc1	x	x	10%	x
Cc1ccc(Cc2nc(-c3ccccn3)no2)cc1	-7%	1%[46.1 µM]	-5%[38.3 µM]	x
Cc1cccc(-c2cc3c(nn2)-c2ccccc2C3=O)c1	u	-11%[46.1 µM]	15%[38.3 µM]	x
CC(C)C1O[C@H](/C=C\c2ccccc2)OCC1(C)C (some centres undefined)	-6%[7.66 µM]	x	-11%	x
CC(C)(C)C1C/C(=C/c2ccccn2)C(=O)/C(=C/c2ccccn2)C1 (centres undefined)	-4%	2µM*	31%	u
O=C(NCCO)c1ccc(Cl)cc1	-3%[7.66 µM]	x	2%	x
N#Cc1cnc(Nc2nc3ccccc3o2)nc1-c1ccccc1	0%	-25%[46.1 µM]	16%[38.3 µM]	x
Cc1cc2ccccn2c1C(=O)c1ccc(NN)c([N+](=O)[O-])c1	-1%	-29%	7%	25µM*
CC1=NN(c2ccccc2)C(=O)/C1=C\C=C\c1ccccc1	x	-6%	x	25µM*
CC(=O)Oc1ccc2c(c1)CCC1C2CC[C@]2(C)C(=O)CCC12 (some centres undefined)	-3%	x	0%	12%
CCOC(=O)c1sc2nc(-c3ccco3)c3c(c2c1N)CC(C)(C)OC3	0%	10µM*	-14%[38.3 µM]	x
O=C(/C=C/c1cccs1)Nc1ccncc1	-5%	-17%	1%	5%
N#C/C(=C\c1ccc([N+](=O)[O-])o1)c1nc2ccccc2[nH]1	1%	4µM*	36%	5%
SMILES	Luc counter	NPSR antag	IMPase Li cell	ERK EGF inh
Cc1[nH]c2ccc(F)cc2c1CCN(Cc1cccnc1)C(=S)Nc1ccc(F)cc1	-1%	10µM*	15%	10%
O=C(c1ccccc1F)N1CCN(c2ccc([N+](=O)[O-])cc2-n2cccc2)CC1	x	-58%	x	3%[57.5 µM]
CC(C)c1ccccc1S(=O)c1ccccc1C(C)(C)O (centres undefined)	-2%[7.66 µM]	x	1%	x
C/C(=N\NC(=O)c1cc(C(C)C)[nH]n1)c1ccco1	8.9µM*	-9%[46.1 µM]	4%	7%
CSc1ccccc1NC(=O)COc1ccc(Cl)cc1Cl	x	-12%[46.1 µM]	x	x
COC(=O)[C@@]1(C)CCC[C@@]2(C)c3ccc(O)c(C(C)C)c3CCC21 (some centres undefined)	-4%	x	14%	22µM*
CNC(=S)Nc1ccc(-c2nc3ccc(C)cc3s2)cc1	-2%	-36%	-11%	1%
Cc1cn([C@@H]2C[C@H](N=[N+]=N)[C@H](CO)O2)c(=O)[nH]c1=O	4%[17.1 µM]	x	-3%	15%[25.7 µM]
CC(=O)Oc1ccc2c(c1)CCC1C2CC[C@@]2(C)C1CC(OC(C)=O)C2OC(C)=O (some centres undefined)	-2%	x	-2%	34%
O=c1cc(/C=C/c2ccccc2)oc2ccccc12	-1%	5µM*	29%[38.3 µM]	x
